This passage reports inhibition results from ChEMBL document CHEMBL1961873, “Compounds: GSK PKIS; Assays: Nanosyn kinase panel” (2012).

Structures are written as SMILES.

Assay [1] deals with Protein kinase C gamma type (Homo sapiens) (UniProt P05129). The conditions noted are these: at 1 µM.
Assay [2] addresses T1, Protein kinase C iota type (Homo sapiens) (UniProt P41743).
T1 sequence (whole entry): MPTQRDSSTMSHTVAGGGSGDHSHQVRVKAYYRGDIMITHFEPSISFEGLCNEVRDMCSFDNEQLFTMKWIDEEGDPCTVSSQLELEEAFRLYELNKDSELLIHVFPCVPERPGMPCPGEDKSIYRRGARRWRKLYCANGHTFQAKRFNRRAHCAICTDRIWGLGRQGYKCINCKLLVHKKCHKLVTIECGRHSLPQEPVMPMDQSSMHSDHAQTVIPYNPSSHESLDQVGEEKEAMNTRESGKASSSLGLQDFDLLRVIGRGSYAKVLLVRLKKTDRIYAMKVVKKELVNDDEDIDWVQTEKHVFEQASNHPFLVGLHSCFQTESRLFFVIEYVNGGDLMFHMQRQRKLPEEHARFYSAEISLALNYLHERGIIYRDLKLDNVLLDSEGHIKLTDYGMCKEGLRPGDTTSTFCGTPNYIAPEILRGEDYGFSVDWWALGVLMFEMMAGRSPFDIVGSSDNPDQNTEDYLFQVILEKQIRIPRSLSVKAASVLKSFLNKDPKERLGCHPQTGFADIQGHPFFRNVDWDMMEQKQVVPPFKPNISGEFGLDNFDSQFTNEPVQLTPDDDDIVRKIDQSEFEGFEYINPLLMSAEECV
Conditions: at 0.1 µM.

The target of assay [3] is T1, Protein kinase C iota type (Homo sapiens). The conditions noted are these: at 1 µM.
The target in assay [4] is Protein kinase C theta type (Homo sapiens) (UniProt Q04759). The conditions noted are these: at 0.1 µM.
The target is the same in assay [5]. The conditions noted are these: at 1 µM.
Assay [6] concerns the target Protein kinase C beta type (Homo sapiens) (UniProt P05771). The conditions noted are these: at 0.1 µM.
Assay [7] shares this target. Conditions: at 1 µM.
The target in assay [8] is T2, Serine/threonine-protein kinase D1 (Homo sapiens) (UniProt Q15139).
T2 sequence (whole entry): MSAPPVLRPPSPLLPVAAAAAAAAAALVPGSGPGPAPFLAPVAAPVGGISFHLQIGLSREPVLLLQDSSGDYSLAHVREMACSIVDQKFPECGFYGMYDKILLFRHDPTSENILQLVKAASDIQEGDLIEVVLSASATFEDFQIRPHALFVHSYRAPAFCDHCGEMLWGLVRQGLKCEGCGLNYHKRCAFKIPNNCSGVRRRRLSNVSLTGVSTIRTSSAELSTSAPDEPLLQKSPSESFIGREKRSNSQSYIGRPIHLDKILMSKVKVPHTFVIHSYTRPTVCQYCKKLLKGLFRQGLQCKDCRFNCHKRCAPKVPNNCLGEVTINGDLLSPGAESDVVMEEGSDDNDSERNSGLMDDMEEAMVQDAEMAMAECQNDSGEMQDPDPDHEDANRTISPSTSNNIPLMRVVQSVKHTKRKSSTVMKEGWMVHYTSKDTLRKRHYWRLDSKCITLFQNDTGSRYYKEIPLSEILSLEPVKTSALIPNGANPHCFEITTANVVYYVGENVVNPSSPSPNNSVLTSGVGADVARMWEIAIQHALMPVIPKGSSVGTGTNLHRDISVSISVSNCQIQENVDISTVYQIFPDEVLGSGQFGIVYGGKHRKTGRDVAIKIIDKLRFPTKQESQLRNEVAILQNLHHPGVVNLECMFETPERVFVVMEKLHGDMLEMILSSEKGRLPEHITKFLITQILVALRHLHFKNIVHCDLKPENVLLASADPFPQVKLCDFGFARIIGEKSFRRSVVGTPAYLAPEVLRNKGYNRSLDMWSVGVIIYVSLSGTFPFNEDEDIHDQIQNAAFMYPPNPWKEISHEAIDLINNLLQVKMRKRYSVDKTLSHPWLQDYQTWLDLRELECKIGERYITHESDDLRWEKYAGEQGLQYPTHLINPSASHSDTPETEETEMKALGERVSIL
The conditions noted are these: at 0.1 µM.

For assay [9], the target named is T2, Serine/threonine-protein kinase D1 (Homo sapiens). The conditions noted are these: at 1 µM.
Assay [10] has as its target T3, Serine/threonine-protein kinase D2 (Homo sapiens) (UniProt Q9BZL6).
T3 sequence (whole entry): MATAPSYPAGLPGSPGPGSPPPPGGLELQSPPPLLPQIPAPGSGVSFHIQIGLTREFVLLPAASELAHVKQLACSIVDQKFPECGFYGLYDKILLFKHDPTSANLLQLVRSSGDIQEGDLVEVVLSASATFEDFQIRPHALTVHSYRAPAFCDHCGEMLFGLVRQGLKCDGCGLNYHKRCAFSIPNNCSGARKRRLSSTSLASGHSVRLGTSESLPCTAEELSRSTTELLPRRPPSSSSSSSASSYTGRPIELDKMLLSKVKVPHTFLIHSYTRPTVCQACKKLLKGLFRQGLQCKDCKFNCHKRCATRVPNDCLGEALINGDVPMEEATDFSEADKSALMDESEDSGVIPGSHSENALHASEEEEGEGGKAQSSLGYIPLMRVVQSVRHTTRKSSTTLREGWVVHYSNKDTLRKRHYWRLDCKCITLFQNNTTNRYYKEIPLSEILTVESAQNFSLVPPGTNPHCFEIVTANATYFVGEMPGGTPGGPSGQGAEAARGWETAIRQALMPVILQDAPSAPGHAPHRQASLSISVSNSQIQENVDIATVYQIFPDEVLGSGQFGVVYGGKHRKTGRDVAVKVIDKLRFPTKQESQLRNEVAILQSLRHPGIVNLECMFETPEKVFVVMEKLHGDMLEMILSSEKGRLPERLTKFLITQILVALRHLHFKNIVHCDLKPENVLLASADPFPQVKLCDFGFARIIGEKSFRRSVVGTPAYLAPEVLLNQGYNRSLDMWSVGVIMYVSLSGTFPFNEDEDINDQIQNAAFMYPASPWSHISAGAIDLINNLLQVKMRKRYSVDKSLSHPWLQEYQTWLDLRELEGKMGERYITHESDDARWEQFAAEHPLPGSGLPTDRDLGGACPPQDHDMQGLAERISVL
The conditions noted are these: at 0.1 µM.

Assay [11] addresses T3, Serine/threonine-protein kinase D2 (Homo sapiens). Conditions: at 1 µM.
The target of assay [12] is T4, Serine/threonine-protein kinase D3 (Homo sapiens) (UniProt O94806).
T4 sequence (whole entry): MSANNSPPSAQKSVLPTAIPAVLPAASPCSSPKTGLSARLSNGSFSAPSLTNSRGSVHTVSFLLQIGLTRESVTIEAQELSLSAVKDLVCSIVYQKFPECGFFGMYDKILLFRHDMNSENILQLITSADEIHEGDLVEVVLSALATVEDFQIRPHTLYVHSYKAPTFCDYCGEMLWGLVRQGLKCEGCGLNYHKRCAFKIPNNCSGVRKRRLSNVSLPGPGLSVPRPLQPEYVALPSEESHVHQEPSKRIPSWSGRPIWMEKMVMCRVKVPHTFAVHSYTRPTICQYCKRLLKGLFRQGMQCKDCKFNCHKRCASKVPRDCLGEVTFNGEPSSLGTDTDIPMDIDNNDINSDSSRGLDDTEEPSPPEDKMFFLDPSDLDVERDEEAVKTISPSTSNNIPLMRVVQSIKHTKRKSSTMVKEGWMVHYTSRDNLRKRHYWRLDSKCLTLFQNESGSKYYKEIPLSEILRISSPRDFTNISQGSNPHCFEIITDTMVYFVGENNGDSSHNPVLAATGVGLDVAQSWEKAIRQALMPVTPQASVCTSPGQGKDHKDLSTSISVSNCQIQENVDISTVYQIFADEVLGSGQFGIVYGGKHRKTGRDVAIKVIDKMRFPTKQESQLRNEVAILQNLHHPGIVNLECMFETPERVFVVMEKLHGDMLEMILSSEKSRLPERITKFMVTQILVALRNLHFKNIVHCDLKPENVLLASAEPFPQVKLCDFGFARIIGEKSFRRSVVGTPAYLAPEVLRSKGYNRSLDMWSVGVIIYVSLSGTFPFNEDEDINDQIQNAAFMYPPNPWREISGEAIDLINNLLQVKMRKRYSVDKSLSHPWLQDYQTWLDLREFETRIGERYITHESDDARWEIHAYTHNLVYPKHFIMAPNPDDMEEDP
Conditions: at 0.1 µM.

For assay [13], the target named is T4, Serine/threonine-protein kinase D3 (Homo sapiens). Conditions: at 1 µM.
Assay [14] addresses T5, cGMP-dependent protein kinase 1 (Homo sapiens) (UniProt Q13976).
T5 sequence (whole entry): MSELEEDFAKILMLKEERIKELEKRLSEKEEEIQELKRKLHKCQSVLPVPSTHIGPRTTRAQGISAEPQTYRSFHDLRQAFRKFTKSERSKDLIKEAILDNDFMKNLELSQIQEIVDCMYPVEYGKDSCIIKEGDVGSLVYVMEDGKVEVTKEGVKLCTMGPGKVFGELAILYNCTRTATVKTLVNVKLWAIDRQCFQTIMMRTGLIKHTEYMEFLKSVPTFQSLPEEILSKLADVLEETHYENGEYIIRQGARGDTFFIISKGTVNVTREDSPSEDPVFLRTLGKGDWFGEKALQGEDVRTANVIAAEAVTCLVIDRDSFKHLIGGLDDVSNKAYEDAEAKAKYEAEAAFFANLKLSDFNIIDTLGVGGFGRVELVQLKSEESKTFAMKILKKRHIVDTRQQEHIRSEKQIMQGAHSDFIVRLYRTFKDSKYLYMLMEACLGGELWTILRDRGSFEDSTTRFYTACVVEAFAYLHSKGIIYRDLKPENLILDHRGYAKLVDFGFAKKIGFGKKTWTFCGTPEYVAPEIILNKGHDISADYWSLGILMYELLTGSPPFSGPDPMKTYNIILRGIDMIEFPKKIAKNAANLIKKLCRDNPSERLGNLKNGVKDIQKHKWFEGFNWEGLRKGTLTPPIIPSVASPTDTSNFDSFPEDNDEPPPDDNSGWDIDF
Conditions: at 0.1 µM.

Assay [15] concerns the target T5, cGMP-dependent protein kinase 1 (Homo sapiens). Conditions: at 1 µM.
Assay [16] addresses T6, cGMP-dependent protein kinase 2 (Homo sapiens) (UniProt Q13237).
T6 sequence (whole entry): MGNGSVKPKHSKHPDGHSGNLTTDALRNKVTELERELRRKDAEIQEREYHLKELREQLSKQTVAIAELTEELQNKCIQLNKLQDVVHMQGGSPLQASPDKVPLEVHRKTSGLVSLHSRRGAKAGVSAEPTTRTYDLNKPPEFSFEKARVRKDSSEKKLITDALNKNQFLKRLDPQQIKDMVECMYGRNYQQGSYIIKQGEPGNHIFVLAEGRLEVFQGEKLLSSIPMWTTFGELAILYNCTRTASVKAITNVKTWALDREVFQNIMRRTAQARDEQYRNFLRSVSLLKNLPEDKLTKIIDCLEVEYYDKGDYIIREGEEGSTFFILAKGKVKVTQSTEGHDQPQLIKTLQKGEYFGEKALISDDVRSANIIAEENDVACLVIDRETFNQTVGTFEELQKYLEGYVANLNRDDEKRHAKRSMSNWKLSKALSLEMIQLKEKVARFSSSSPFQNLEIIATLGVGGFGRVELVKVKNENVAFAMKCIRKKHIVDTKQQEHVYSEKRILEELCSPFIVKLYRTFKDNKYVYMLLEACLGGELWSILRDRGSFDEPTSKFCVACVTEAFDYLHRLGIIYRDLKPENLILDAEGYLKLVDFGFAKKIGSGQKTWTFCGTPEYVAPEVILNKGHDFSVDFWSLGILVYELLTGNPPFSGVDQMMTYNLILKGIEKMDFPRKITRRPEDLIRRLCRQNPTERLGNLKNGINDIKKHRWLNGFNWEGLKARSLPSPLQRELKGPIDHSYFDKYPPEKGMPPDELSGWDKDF
Conditions: at 0.1 µM.

The target in assay [17] is T6, cGMP-dependent protein kinase 2 (Homo sapiens). The conditions noted are these: at 1 µM.
Assay [18] concerns the target T7, cAMP-dependent protein kinase catalytic subunit PRKX (Homo sapiens) (UniProt P51817).
T7 sequence (whole entry): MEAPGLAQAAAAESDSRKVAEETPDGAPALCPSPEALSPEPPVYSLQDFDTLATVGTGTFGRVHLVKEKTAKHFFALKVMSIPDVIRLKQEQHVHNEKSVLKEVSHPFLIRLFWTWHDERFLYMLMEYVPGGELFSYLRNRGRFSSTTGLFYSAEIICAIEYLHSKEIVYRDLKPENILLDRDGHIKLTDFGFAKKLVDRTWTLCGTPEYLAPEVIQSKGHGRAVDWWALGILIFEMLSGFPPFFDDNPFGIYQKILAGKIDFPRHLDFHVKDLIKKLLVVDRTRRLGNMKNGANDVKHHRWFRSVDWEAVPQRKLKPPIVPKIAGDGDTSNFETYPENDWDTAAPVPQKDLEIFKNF
The conditions noted are these: at 0.1 µM.

Assay [19] addresses T7, cAMP-dependent protein kinase catalytic subunit PRKX (Homo sapiens). Conditions: at 1 µM.
For assay [20], the target named is Rho-associated protein kinase 1 (Homo sapiens) (UniProt Q13464). The conditions noted are these: at 0.1 µM.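 Note: values are mean percent inhibition of ROCK1.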
Sequence of Rho-associated protein kinase 1 (Homo sapiens) (Q13464 2-1354 limits assumed): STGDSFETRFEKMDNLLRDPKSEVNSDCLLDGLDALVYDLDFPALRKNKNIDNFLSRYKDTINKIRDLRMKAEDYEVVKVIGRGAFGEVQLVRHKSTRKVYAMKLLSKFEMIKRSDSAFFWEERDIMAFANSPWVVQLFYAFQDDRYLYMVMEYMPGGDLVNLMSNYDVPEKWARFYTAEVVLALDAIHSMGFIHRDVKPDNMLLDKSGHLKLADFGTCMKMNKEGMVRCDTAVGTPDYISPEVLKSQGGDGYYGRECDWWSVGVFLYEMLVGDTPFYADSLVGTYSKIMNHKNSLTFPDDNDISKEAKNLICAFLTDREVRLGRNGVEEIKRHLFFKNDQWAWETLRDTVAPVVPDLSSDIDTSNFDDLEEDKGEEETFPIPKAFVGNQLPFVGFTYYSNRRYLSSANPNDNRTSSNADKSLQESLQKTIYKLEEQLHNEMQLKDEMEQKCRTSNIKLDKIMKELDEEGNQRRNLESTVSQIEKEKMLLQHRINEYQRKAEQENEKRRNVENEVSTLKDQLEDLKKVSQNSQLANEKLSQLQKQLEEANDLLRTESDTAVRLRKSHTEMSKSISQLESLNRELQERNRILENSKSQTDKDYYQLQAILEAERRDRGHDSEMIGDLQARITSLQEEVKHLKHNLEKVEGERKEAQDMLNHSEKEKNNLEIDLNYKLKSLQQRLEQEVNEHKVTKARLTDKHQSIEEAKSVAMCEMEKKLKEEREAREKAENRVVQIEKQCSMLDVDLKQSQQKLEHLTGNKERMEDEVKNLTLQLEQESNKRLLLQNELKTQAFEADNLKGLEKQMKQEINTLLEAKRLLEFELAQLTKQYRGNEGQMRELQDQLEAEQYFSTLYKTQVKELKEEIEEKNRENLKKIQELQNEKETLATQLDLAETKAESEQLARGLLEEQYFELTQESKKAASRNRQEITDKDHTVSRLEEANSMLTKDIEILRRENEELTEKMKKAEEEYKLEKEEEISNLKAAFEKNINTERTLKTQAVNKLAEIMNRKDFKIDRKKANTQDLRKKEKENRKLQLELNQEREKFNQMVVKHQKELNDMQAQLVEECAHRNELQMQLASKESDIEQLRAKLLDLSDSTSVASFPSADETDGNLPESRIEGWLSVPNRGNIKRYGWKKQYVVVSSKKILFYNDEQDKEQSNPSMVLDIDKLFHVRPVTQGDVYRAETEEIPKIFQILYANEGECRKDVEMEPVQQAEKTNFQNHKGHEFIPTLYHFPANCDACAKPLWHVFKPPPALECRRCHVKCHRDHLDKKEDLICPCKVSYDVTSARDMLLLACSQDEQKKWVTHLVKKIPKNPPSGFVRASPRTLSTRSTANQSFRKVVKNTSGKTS

Sequence of Protein kinase C theta type (Homo sapiens) (Q04759 whole entry, looked up): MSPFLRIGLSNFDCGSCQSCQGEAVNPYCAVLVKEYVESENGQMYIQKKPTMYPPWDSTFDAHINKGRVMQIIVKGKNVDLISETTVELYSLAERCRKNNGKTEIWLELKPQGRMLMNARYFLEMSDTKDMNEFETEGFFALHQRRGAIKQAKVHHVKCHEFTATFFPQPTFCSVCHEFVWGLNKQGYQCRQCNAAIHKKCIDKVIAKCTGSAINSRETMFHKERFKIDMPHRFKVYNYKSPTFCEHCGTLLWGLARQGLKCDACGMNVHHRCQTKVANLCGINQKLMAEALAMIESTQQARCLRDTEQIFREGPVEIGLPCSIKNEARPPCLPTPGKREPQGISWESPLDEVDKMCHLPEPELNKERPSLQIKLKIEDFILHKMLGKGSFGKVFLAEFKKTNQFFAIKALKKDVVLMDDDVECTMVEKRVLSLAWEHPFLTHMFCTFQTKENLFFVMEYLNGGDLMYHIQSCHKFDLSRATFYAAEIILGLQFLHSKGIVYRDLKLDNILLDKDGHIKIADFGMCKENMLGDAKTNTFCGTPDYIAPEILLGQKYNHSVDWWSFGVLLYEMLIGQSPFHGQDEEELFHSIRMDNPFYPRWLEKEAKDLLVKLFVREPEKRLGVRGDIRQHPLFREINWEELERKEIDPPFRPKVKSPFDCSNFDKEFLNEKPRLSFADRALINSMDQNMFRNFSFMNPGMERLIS
Sequence of Protein kinase C beta type (Homo sapiens) (P05771 2-671 limits assumed): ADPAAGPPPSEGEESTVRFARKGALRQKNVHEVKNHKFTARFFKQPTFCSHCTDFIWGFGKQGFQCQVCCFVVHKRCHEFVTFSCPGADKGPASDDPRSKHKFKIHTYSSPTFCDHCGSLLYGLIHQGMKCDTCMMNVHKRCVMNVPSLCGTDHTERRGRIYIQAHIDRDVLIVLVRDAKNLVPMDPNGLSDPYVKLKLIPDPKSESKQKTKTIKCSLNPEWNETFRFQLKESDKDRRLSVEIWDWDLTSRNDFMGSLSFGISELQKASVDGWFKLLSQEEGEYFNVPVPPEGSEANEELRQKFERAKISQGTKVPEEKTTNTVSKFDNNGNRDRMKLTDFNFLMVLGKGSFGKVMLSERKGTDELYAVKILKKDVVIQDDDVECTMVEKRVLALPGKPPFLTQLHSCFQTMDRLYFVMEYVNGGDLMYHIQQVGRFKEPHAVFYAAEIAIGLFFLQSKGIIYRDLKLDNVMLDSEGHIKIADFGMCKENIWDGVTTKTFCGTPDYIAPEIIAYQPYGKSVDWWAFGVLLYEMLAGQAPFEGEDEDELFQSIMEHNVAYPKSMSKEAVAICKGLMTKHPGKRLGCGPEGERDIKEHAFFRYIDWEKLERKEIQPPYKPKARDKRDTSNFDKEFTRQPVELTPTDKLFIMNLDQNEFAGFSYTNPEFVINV

Turning to `COc1cc(Nc2ncc(-c3ccccc3)o2)cc(OC)c1OC`, the inhibition in assay [1] is 1.46%; in assay [2], 0.32%; in [3], 0.77%; in assay [4], -0.7%; in assay [5], -0.9%; in assay [6], 0.3%. For the same molecule, the inhibition is 2.2% in [7]; -0.66% in [8]; -1.47% in [9]; -0.6% in [10]; -0.05% in assay [11]; -1.81% in [12]. The inhibition in assay [13] was -1.6%; in assay [14], 1.84%; in assay [15], 1.3%; in assay [16], -0.12%; in assay [17] it was 1.47%; in assay [18], 0.22%. For the same molecule, the inhibition in assay [19] was 0.75%; in [20] it was 0.49%.

`Fc1ccc(-c2ncn(CCCN3CCOCC3)c2-c2ccncc2)cc1`: the inhibition in assay [1] is 0.34%; in [2], 0.16%; in assay [3] it was 0.41%; in [4], -0.92%; in [5], -2.08%; in assay [6], 0.1%. In addition, the inhibition in assay [7] is 0.17%; in [8], 1.04%; in assay [9] it was 2.24%; in assay [10], 2.15%; in [11], 3.09%; in assay [12], 1.63%. The inhibition in assay [13] is 2.8%; in [14] it was 0.4%; in [15], 0.29%; in [16], 0.94%; in [17], 0.26%; in [18], -0.21%. Besides, the inhibition was -1.38% in assay [19] and 1.06% in assay [20].

Usually inhibition stands for the change of the read-out against control, counted positive when it falls.
